# Assay outcomes as filed in PubChem.
# An excerpt weighted towards active compounds, which were near 12% of everything screened.
# USP8 block: inhibitors of human USP8 deubiquitinase; purified USP8, Ub-rhodamine cleavage fluorescence, 30 min; AID 1645853; 47,000 tested, 4.2% active; P40818; inhibition, % at 20 µM
# USP17 block: inhibitors of human USP17 deubiquitinase | inhibition, % at 50 µM | 47,000 tested, 6.5% active | AID 1645855 | A8MUK1 | purified USP17, Ub-rhodamine cleavage fluorescence, 3 h
# USP30 inh: human USP30 deubiquitinase inhibition | AID 1645860 | inhibition, % at 25 µM | purified USP30, Ub-rhodamine cleavage fluorescence | Q70CQ3 | 47,000 tested, 5.3% active
# The depositor's hits bear a star; i = inactive; . = no result shown. Cut-off read from the data, not from the text of the source: active = inhibition above about 30%; inactive = the rest.
SMILES,USP8 block,USP17 block,USP30 inh
CCOc1ccc(N2C(=O)c3ccccc3C2C(=O)NCc2ccccc2OC)cc1 (configuration not stated),27,35*,52*
O=C(Cn1c(Cc2ccccc2)nc2ccccc21)N1CCc2ccccc21,49*,26,32*
O=C(NCc1ccccc1Cl)c1csc(C(=O)NC2CC2)n1,-1,-3,1
O=C1C[C@@H]2O[C@H](CNC(=O)[C@@H]3CN(CCN3C(=O)C3CCOCC3)C(=O)[C@@H]3C[C@@H](CN3CC3CC3)N1)[C@@H](O)[C@H]2O,2,-79,-254
O=C(NC1CCCCC1)C(c1ccc(F)cc1)N(Cc1ccccc1)C(=O)CN1C(=O)c2ccccc2S1(=O)=O (configuration not stated),17,7,45*
COc1ccc(C(=O)Cn2nc(-c3ccco3)c(-c3cc(C)no3)cc2=O)cc1,24,47*,-5
O=C(CN1CCOCC1)Nc1nc(-c2ccc3c(c2)CCN3C(=O)c2ccccc2F)cs1,15,30*,11
O=S(=O)(Nc1ccc2oc(-c3ccncc3)nc2c1)c1ccccc1,2,55*,30*
COc1ccccc1N1CCn2c(nc3cc(NS(C)(=O)=O)ccc32)C1,14,40*,8
COc1ccc(NC(=O)c2cc(-c3cccnc3)n(-c3ccccc3)n2)c(OC)c1,11,30,21
COc1ccc(OC)c(NC(=O)c2cc3c(OC)cccc3[nH]2)c1,-8,7,-45
CC(C)Oc1ccc(C(=O)Nc2ccccc2F)cc1,-1,-13,0
COc1ccc(C(=O)Nc2cc(-c3ccccn3)no2)cn1,17,5,20
CC1=C[C@H]2N(c3ccccc31)[C@H](C(=O)C(C)(C)C)[C@@H](C(=O)c1ccco1)[C@]21C(=O)Nc2ccccc21,-84,-57,-423
O=C(NCC1CC1)c1ccn(-c2ccc3ccc(-c4ccccc4)cn23)n1,-20,-69,-379
C[C@@H]1CCC2[C@]3(C)COC(C)(C)O[C@H]3CC[C@]2(C)[C@]12CCC(CO)(CCO)O2 (some centres not stated),10,3,1
COc1ccc(-c2noc(-c3nnn(-c4ccccc4C(F)(F)F)c3C)n2)cc1OC,4,15,5
CCOC(=O)c1csc(-c2ccc(F)cc2F)n1,25,5,18
Cn1c(=O)c(-c2ccc(C(=O)NCc3cccc(Cl)c3)cc2)nc2cccnc21,43*,67*,82*
Cc1ccc(C)c(S(=O)(=O)N2CCN(c3nc(-c4cccs4)nc4ccccc34)CC2)c1,-47,14,31*
O=C(O)c1ccccc1C(=O)Nc1ccc(SC(C(=O)Nc2ccccc2Cl)c2ccccc2)cc1 (configuration not stated),-1,47*,4
Cc1cnc(CNC(=O)c2cc(-c3csc(-c4cnccn4)n3)n3ccccc23)cn1,-63,-62,-109
COc1cccc(C(=O)Cn2c(=O)n(CCCC(=O)NCc3ccco3)c(=O)c3ccc(Cl)cc32)c1,10,18,19
COc1ccc(S(=O)(=O)c2cnc3ccc(Cl)cc3c2NCc2ccccc2)cc1,5,2,30*
Cc1c(O)ccc2c(=O)c(-c3cc4ccccc4o3)coc12,19,3,9
SMILES,USP8 block,USP17 block,USP30 inh
CC1CCN(c2cc(-c3nccn3CC(=O)NC3CCCC3)ccn2)CC1,2,-14,-12
CC(C)(C)NC(=O)CN1c2cccc3cccc(c23)S1(=O)=O,-11,28,0
O=C(c1c2c(-c3ccccc3)ncnc2n2ccccc12)N1CCOCC1,-11,-192,i
Cc1ccc(S(=O)(=O)N2CCC(C(=O)Nc3nc4c(F)cccc4s3)CC2)cc1,4,1,-1
CCN1CCc2nc(-c3ccc(F)cc3)n(CC(=O)N(CC)c3ccccc3)c(=O)c2C1,48*,-6,-101
Cc1ccc(S(=O)(=O)N2CCC3(CC2)CC3c2nnc(-c3cccc(F)c3)o2)cc1F (configuration not stated),3,6,-22
O=C(CCn1nnc2cc(-c3noc(C4CCCCC4)n3)ccc21)N1CCOCC1,-1,-9,-5
Cc1ccc(C2=NCCNC3=C2C(c2ccccc2F)N(c2ccccc2)C3=O)cc1 (configuration not stated),2,4,36*
CCCc1nc2ccccc2n1CC(=O)N1CCc2ccccc21,5,12,15
CCc1ccc(C(=O)N2CCCC3(CCCN3C)C2)cc1 (configuration not stated),-205,-26,-2
Fc1ccccc1Cc1nc(-c2ccc3nncn3c2)no1,2,.,0
CCOC(=O)c1cnc2c(cnn2C)c1NCc1ccc(OC)cc1,0,8,0
CCCCNC(=O)CSc1nnc(-c2cc3ccccc3n2C)o1,12,56*,72*
CC(=O)N1CCc2[nH]c3ccc(C(=O)NCCC4CCN(C(C)C)CC4)cc3c2C1,1,-1,-29
COc1ccc(NC(=O)c2cncc(NS(=O)(=O)c3ccccc3)c2)cc1,7,1,-1
CN(C)CCc1cc2c(c3c1ccc1ccccc13)OCO2,8,17,31*
O=C(c1cc(-c2ccccc2)on1)N(Cc1ccc(F)cc1)Cc1ccco1,-3,-7,-8
Cc1ccc(C2N=C(N3CCOCC3)Nc3nc(C)cc(=O)n32)cc1 (configuration not stated),7,0,-3
CC1CCN(CCNC(=O)c2cc3cn(C4CC4)cc3s2)CC1,54*,-19,-179
Cc1cnc(C(=O)N2CCCC(c3ncc(Cc4ccccc4)o3)C2)cn1 (configuration not stated),-6,0,.
COc1ccc(-n2nnc(C(=O)NCCc3ccccc3)c2C2CC2)cc1,0,10,3
COc1ccc([N+](=O)[O-])cc1NC(=O)C(C)OC(=O)c1cc(=O)[nH]c2ccc(S(=O)(=O)Nc3ccc(F)cc3)cc12 (configuration not stated),-36,-6,24
Cc1noc(C)c1CSc1ncccc1C(=O)Nc1ccnn1Cc1ccccn1,-322,-72,-74
Cc1cccc(N(C(=O)c2ccc(-c3ccccc3)[nH]2)C(C(=O)NC2CCCCC2)c2ccc(F)cc2)c1 (configuration not stated),8,21,25
Cc1nc(N2CCN(C)CC2)ncc1C(=O)NCc1ccc2c(c1)OCO2,-48,-4,3
SMILES,USP8 block,USP17 block,USP30 inh
COc1ccccc1C1CCN(c2ncccc2[N+](=O)[O-])CC1,-22,3,10
N#Cc1ccccc1Cn1c(=O)n(C2CCCC2)c(=O)c2ccccc21,2,9,0
CNC(=O)c1c2n(c3ncccc13)CCN(S(=O)(=O)c1ccc(-c3ccccc3)cc1)C2,14,52*,-22
O=C(NCc1cc2ccccc2[nH]1)c1ccc(COc2ccc(Br)cc2)cc1,55*,9,-58
Cc1cccc(C)c1OCC(=O)Oc1ccc(-n2cnnn2)cc1,7,4,13
O=C1Nc2ccccc2S/C1=C/c1ccccc1,-10,-15,-29
COc1ccc(NC(=O)Cn2cc(C(=O)c3ccc(F)cc3)c(=O)c3cc(C)ccc32)cc1,23,75*,32*
Cc1noc(-c2ccnc(-n3cnc(C(=O)NC4CCCCCC4)c3)c2)n1,5,5,3
Cc1nn(C)c(C)c1CCNC(=O)Nc1ccccc1,1,0,0
COc1ccc(-c2cc3c(=O)n(CC(=O)NCCN4CCCC4)ncn3n2)cc1,13,43*,34*
